# “And” between values parts separate entries of the source, which are not always exact repeats. Equal entries are not always repeated. Records with an inconclusive call do not appear. The source made the active and inactive calls.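 How the source made its calls, unless noted: active means compounds whose cell count with miR-34 switched on is under 0.7 times the count with it off; inactive means the rest.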
# What was measured:
# [1] = viability loss in pontine glioma line – cell-based, SU-DIPG-XXV, MIPE5.0, CellTiter-Glo, qHTS, dose response (AID 1347065; cut-off not given, nearly all actives have AC50 up to about 26 µM;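 further: cells exposed to compound for 48 hours before ATP readout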); settings: CellTiter-Glo ATP luminescence
# [2] = SU-DIPG-VI glioma cell viability, MIPE4.0 library, CellTiter-Glo luminescence, qHTS (AID 1347066; cut-off not given, nearly all actives have AC50 up to about 30 µM;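 further: cells exposed to compound for 48 hours before readout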); settings: CellTiter-Glo ATP luminescence
# [3] = JHH-DIPG-1 glioma cell viability, MIPE5.0 library, CellTiter-Glo luminescence, qHTS (AID 1347067; cut-off not given, nearly all actives have AC50 up to about 26 µM;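 further: cells exposed to compound for 48 hours before readout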); settings: JHH-DIPG-1 glioma viability, CellTiter-Glo ATP luminescence
# [4] = sensitizers of A549 cells to miR-34 induction, primary screen, imaging, A549 dox-inducible miR-34, nuclei and caspase counts (AID 1347080); settings: A549 miR-34 inducible, Hoechst nuclei count, 48 h
# [5] = phospholipid biosynthesis inhibitors in animal cells, primary screen, cell-based, LOPAC library, screen 4 (AID 1347384; call rule not given here); settings: phospholipid biosynthesis inhibition screen, at 10 µM
# [6] = survival rescue of mitochondrial mutant cells in low glucose, primary screen, MELAS cybrids, Rieske KO mouse fibroblasts, CellTiter-Glo (AID 1508586;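 active means mean z-score across replicates of 1.96 or higher in either the MELAS or the Rieske mutant cell line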;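 further: z relative to plate mean and SD of compound and empty wells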)
# [7] = biological target: NAD(+) hydrolase SARM1 (Homo sapiens) (UniProt Q6SZW1); assay: SARM1 TIR NADase inhibitors, cell lysate, NAD-Glo luminescence (AID 1508614;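 active means compound whose remaining NAD level is above about 45 nM, limit read from the data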); settings: SAM-TIR HEK293T lysate NADase, at 1 µM, stronger effect = higher value
# [8] = biological target: Mitogen-activated protein kinase 7 (Homo sapiens) (UniProt Q13164); assay: ERK5 transactivation activators in reporter cells, primary screen, cell-based, HTS (AID 1508626;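 active means luciferase signal above three times the same-plate solvent-only control wells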;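 further: luciferase driven by Gal4-ERK5 fusion binding five Gal4 sites before minimal TATA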); settings: HeLa Gal4-ERK5 transactivation, 18 h, at 5 µM, stronger effect = higher value
# [9] = viability rescue of complex I mutant cybrids, primary screen, cell-based, galactose medium, ATP luminescence (AID 1645843;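 active means z-score of at least 1.8 in each of two replicates, scored against plate mean and spread of sample wells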;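 further: positive z means more ATP and so rescue of galactose-driven cybrid death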); settings: complex I mutant cybrid cells, 72 h, stronger effect = higher value
# [10] = SU-DIPG-XXV glioma cell viability, MIPE5.0 library, qHTS (AID 1347068; cut-off not given, nearly all actives have IC50 up to about 30 µM)
# [11] = stronger effect = lower value, cell number ratio, induced over uninduced
# [12] = measured here: relative caspase fold change +Dox/-Dox
# [13] = measured here: total cells with miR-34 induction, stronger effect = lower value
# [14] = measured here: total cells without miR-34 induction
# [15] = MELAS cybrid survival, CellTiter-Glo 48 h, stronger effect = higher value
# [16] = Rieske KO mouse fibroblast survival, CellTiter-Glo 72 h
# NAD(+) hydrolase SARM1 (Homo sapiens), sequence (Q6SZW1 whole entry, looked up, the tested form may be a part): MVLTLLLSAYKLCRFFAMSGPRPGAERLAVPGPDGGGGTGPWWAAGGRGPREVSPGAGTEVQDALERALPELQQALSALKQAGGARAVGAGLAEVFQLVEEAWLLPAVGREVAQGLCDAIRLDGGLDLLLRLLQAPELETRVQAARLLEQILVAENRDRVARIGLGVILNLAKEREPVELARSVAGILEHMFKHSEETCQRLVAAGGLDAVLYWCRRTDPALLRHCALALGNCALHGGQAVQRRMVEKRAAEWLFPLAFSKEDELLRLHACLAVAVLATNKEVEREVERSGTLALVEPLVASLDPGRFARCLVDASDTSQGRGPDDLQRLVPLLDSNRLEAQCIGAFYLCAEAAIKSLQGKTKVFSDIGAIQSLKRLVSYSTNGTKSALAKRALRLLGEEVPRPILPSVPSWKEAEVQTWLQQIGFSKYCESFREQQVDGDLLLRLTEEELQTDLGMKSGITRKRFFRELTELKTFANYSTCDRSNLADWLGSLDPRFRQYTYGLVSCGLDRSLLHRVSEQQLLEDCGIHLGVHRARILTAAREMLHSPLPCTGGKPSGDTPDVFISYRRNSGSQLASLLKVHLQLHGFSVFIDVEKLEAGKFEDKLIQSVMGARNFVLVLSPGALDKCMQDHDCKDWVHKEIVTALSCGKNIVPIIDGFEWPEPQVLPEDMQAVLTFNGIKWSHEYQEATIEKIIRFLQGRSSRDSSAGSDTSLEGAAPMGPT
# Mitogen-activated protein kinase 7 (Homo sapiens), sequence (Q13164 whole entry, looked up, the tested form may be a part): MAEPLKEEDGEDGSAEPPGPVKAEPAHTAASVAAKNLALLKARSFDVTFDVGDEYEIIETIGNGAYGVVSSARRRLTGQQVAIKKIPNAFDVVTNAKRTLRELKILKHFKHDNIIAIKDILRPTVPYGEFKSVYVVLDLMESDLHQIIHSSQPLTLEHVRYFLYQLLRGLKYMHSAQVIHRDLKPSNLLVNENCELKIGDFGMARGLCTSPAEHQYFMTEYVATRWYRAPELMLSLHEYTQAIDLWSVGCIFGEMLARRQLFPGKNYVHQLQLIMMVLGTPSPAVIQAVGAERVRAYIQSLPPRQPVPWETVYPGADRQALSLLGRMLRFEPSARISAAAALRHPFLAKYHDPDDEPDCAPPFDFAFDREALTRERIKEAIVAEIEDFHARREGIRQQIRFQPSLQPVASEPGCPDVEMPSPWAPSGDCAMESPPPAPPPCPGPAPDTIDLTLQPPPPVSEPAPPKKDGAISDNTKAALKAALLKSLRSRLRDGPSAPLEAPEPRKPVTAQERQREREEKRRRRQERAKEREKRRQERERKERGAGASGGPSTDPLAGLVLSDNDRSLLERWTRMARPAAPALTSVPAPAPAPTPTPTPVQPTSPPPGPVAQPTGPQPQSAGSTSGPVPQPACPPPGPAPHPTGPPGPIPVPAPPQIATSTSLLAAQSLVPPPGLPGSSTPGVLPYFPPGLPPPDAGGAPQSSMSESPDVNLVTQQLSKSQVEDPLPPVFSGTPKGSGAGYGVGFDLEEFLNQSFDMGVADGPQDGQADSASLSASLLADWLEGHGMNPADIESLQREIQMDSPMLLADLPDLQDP
Structure (SMILES),outcome [1],outcome [2],outcome [3],"fold change [4, 11]","fold change [4, 12]","cell count [4, 13]","cell count [4, 14]",outcome [5],"z-score [6, 15]","z-score [6, 16]",remaining NAD [7],luciferase signal [8],z-score [9],outcome [10],AC50 [1],AC50 [2],AC50 [3]
Cn1c(=O)c2c(ncn2C)n(C)c1=O,inactive,inactive,inactive,0.965 (inactive) and 0.863 (inactive),1.02 and 1.01,9770 and 10600,10100 and 12300,inactive,0.603 (inactive),-0.496,10 nM (inactive),32 AU (inactive),0.3 (inactive),,,,
COc1cc(OC)c(C(=O)CCCN2CCCC2)c(OC)c1,inactive,inactive,,0.858 (inactive) and 0.948 (inactive) and 0.902 (inactive),1.32 and 1.94 and 0.958,8900 and 10500 and 8390,10400 and 11000 and 9300,,-0.379 (inactive) and 0.339 (inactive),-0.346 and 0.199,10 nM (inactive),40 AU (inactive),0.65 (inactive),inactive,,,
COc1ccc2cc3[n+](cc2c1OC)CCc1cc2c(cc1-3)OCO2,,,,0.92 (inactive) and 0.934 (inactive),1.68 and 1.22,5700 and 4440,6200 and 4750,,0.0209 (inactive),0.259,,64 AU (inactive),,,18.6 µM (active),23.5 µM (active),18.6 µM (active)
COc1ccc2nc(S(=O)Cc3ncc(C)c(OC)c3C)[nH]c2c1 (stereo unspecified),inactive,inactive,inactive,,,,,,,,10 nM (inactive),68 AU (inactive),,inactive,,,
Cn1c(NCCN(CCO)CCCc2ccc([N+](=O)[O-])cc2)cc(=O)n(C)c1=O,inactive,,inactive,0.987 (inactive) and 0.875 (inactive),1.91 and 1.23,8810 and 9410,8920 and 10800,,0.423 (inactive) and 0.101 (inactive),0.302 and -0.676,,,0.115 (inactive) and 0.85 (inactive),inactive,,,
CCOc1cc(N)c(Cl)cc1C(=O)NCC1CN(Cc2ccc(F)cc2)CCO1 (stereo unspecified),inactive,inactive,,0.847 (inactive) and 0.952 (inactive),1.51 and 0.602,7930 and 7020,9370 and 7370,,-0.303 (inactive),-0.205,,,0.725 (inactive),inactive,,,

# From PubChem BioAssay
